Several values for one entry are separate records, joined by “and”; a condition that tells them apart may be missing. Equal entries are not always repeated. Compounds without any hit were thinned out: in the full panel of roughly 79,000, 15% have a hit. More than one record can exist for a structure, and the calls need not agree. Activity calls are given as the source filed them. No stated cut-off is given here; in the data, active means growth inhibition above about 70%; inactive means the rest.
Experiment: NCI Yeast Anticancer Drug Screen. Data for the mlh1 rad18 strain (AID 175)
Conditions: S. cerevisiae mlh1 rad18 strain growth inhibition; at 50.0 µM (retest, dose inferred, filed as 5.0); stronger effect = higher value
Method in brief: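 Cells of a genetically altered yeast strain, deficient in DNA damage repair, were treated with compound. Their growth was then compared with that of vehicle-treated cultures to give inhibition.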

**Q.** For `COc1ccc(/C=C2\CCc3ccccc3C2=O)cc1OC`, which growth inhibition is on record?
**A.** 91% (active)

**Q.** For `CC(C)c1ccc(O)c(=O)cc1`, which growth inhibition is on record?
**A.** 45% (inactive) and 43% (inactive) and -2% (inactive)

**Q.** Which growth inhibition does the source give for `O=Cc1ccccc1B(O)O` here?
**A.** 94% (active)

**Q.** With `OCC(O)C(O)C(O)C(O)c1nc2ccccc2[nH]1` (configuration not stated) as the compound, how does the growth inhibition read?
**A.** 5% (inactive) and 1% (inactive)

**Q.** For `CC(=O)CC[N+](C)(C)C`, which growth inhibition is on record?
**A.** 80% (active)

**Q.** With `O=C(O)[C@H]1[C@@H](C2CCCCC2)O[C@@H](C2CCCCC2)O[C@H]1C(F)(F)F` as the compound, how does the growth inhibition read?
**A.** 18% (inactive)

**Q.** For `CN(NC(=O)/C(=C/C=C/c1ccccc1)NC(=O)c1ccccc1)C1=C(Cl)C(=O)[N+](c2ccccc2)=CC1`, which growth inhibition is on record?
**A.** 18% (inactive)

**Q.** With `CCCCOc1ccc(Nc2c3ccccc3nc3ccccc23)cc1` as the compound, how does the growth inhibition read?
**A.** 92% (active)

**Q.** Which growth inhibition does the source give for `N#C/C(=C1C=C/C(=N\O)C(Cl)=C\1)c1ccccc1` here?
**A.** 87% (active)

**Q.** Which growth inhibition does the source give for `COc1cccc2c1C(=O)c1c(O)c3c(c(O)c1C2=O)CC(O)(C(=O)CO)CC3OC1CC(N)C(O)C(C)O1` (configuration not stated) here?
**A.** -1% (inactive) and 3% (inactive) and 94% (active)

**Q.** For `COc1ccc(C(=O)OCCc2ccccc2)cc1`, which growth inhibition is on record?
**A.** 64% (inactive)

**Q.** Which growth inhibition does the source give for `Cc1c2ccncc2c(C)c2c1oc1ccccc12` here?
**A.** 90% (active)

**Q.** For `CCCC#CCOC(=O)c1cc([N+](=O)[O-])cc([N+](=O)[O-])c1`, which growth inhibition is on record?
**A.** 100% (active)

**Q.** Which growth inhibition does the source give for `Nc1nc(Nc2ccccc2)nc(Nc2ccccc2)n1` here?
**A.** 58% (inactive)

**Q.** Which growth inhibition does the source give for `COc1ccc(/C=C2\S/C(=N/Nc3nc(-c4ccccc4)cs3)NC2=O)cc1OC` here?
**A.** 97% (active)

**Q.** For `CC(O)CN1C(=O)c2cccc3cc([N+](=O)[O-])cc(c23)C1=O` (configuration not stated), which growth inhibition is on record?
**A.** 73% (active)

**Q.** Which growth inhibition does the source give for `Cc1cc(SC#N)ccc1O` here?
**A.** 95% (active) and 87% (active)

**Q.** For `Cn1c(COc2ccc(/C=N/NC(=O)CCC(=O)N/N=C/c3ccc(OCc4c[n+]5ccccc5n4C)cc3)cc2)c[n+]2ccccc12`, which growth inhibition is on record?
**A.** 84% (active)

**Q.** For `COC1=C(N=[N+]=[N-])C(=O)c2ncccc2C1=O`, which growth inhibition is on record?
**A.** 95% (active)

**Q.** With `CCN(CC)c1ccc(N=Nc2cc(S(=O)(=O)O)ccc2O)c(O)c1` as the compound, how does the growth inhibition read?
**A.** 75% (active)

**Q.** For `O=C1C(C(O)(C(F)(F)F)C(F)(F)F)CCC1C(O)(C(F)(F)F)C(F)(F)F` (configuration not stated), which growth inhibition is on record?
**A.** 49% (inactive)

**Q.** Which growth inhibition does the source give for `COc1nc(N)c(N=CC(OC(C)=O)C(OC(C)=O)C(COC(C)=O)OC(C)=O)c(=O)n1C` (configuration not stated) here?
**A.** 0% (inactive) and -18% (inactive) and -21% (inactive)

**Q.** With `CN(C)CCNC(=O)c1cccc2nc3c(ccc4ccccc43)nc12` as the compound, how does the growth inhibition read?
**A.** 92% (active)

**Q.** With `O=S(=O)(CCC[C@H]1[C@@H](CCOCc2ccccc2)C2CCCN1O2)c1ccccc1` (some centres not stated) as the compound, how does the growth inhibition read?
**A.** -2% (inactive)

**Q.** Which growth inhibition does the source give for `Nc1c([N+](=O)[O-])cc2c3c(cccc13)CC2` here?
**A.** 65% (inactive)

**Q.** With `CC1=Cc2ccc(C)cc2C(=O)C1=O` as the compound, how does the growth inhibition read?
**A.** 99% (active)

**Q.** Which growth inhibition does the source give for `C=Cc1c(C)c(O)cc2c1-c1ccc(O)c(C)c1CC2` here?
**A.** 87% (active)

**Q.** With `NCC(O)CSCc1ccc(Cl)cc1` (configuration not stated) as the compound, how does the growth inhibition read?
**A.** 18% (inactive)

**Q.** Which growth inhibition does the source give for `C[n+]1c(-c2ccc(NC(=O)c3ccc(C(=O)Nc4ccc(-c5cn6ccccc6[n+]5C)cc4)cc3)cc2)cn2ccccc21` here?
**A.** 98% (active)

**Q.** With `Nc1ccccc1SSc1ccccc1N` as the compound, how does the growth inhibition read?
**A.** 99% (active) and 7% (inactive)

**Q.** For `CCCCCCCCCCCC[N+](C)(C)C`, which growth inhibition is on record?
**A.** 96% (active) and 95% (active) and 99% (active)

**Q.** With `CNC(=O)OCc1c(COC(=O)NC)c(C)n(-c2ccc(Cl)c(Cl)c2)c1C` as the compound, how does the growth inhibition read?
**A.** 98% (active)

**Q.** With `[O-]c1c2cc(-[n+]3c(-c4ccccc4)cc(-c4ccccc4)cc3-c3ccccc3)cc1COCCOCCOCCOCCOC2` as the compound, how does the growth inhibition read?
**A.** 70% (active)

Same assay, conditions: S. cerevisiae mlh1 rad18 strain growth inhibition; at 50.0 µM; stronger effect = higher value

**Q.** For `COc1ccc(/C=C2\CCc3ccccc3C2=O)cc1OC`, which growth inhibition is on record?
**A.** 63.5% (inactive)

**Q.** Which growth inhibition does the source give for `CC(C)c1ccc(O)c(=O)cc1` here?
**A.** 91.2% (active) and 92.4% (active) and 92.1% (active)

**Q.** For `O=Cc1ccccc1B(O)O`, which growth inhibition is on record?
**A.** 99.5% (active)

**Q.** For `CC(=O)CC[N+](C)(C)C`, which growth inhibition is on record?
**A.** 41.9% (inactive)

**Q.** Which growth inhibition does the source give for `O=C(O)[C@H]1[C@@H](C2CCCCC2)O[C@@H](C2CCCCC2)O[C@H]1C(F)(F)F` here?
**A.** 83.8% (active)

**Q.** With `CN(NC(=O)/C(=C/C=C/c1ccccc1)NC(=O)c1ccccc1)C1=C(Cl)C(=O)[N+](c2ccccc2)=CC1` as the compound, how does the growth inhibition read?
**A.** 84.4% (active)

**Q.** With `CCCCOc1ccc(Nc2c3ccccc3nc3ccccc23)cc1` as the compound, how does the growth inhibition read?
**A.** 87% (active)

**Q.** With `N#C/C(=C1C=C/C(=N\O)C(Cl)=C\1)c1ccccc1` as the compound, how does the growth inhibition read?
**A.** 80.7% (active)

**Q.** With `COc1ccc(C(=O)OCCc2ccccc2)cc1` as the compound, how does the growth inhibition read?
**A.** -16.4% (inactive)

**Q.** For `Cc1c2ccncc2c(C)c2c1oc1ccccc12`, which growth inhibition is on record?
**A.** 50.1% (inactive)

**Q.** With `CCCC#CCOC(=O)c1cc([N+](=O)[O-])cc([N+](=O)[O-])c1` as the compound, how does the growth inhibition read?
**A.** 99.5% (active)

**Q.** With `Nc1nc(Nc2ccccc2)nc(Nc2ccccc2)n1` as the compound, how does the growth inhibition read?
**A.** 96.5% (active)

**Q.** With `COc1ccc(/C=C2\S/C(=N/Nc3nc(-c4ccccc4)cs3)NC2=O)cc1OC` as the compound, how does the growth inhibition read?
**A.** 98.5% (active)

**Q.** For `CC(O)CN1C(=O)c2cccc3cc([N+](=O)[O-])cc(c23)C1=O` (configuration not stated), which growth inhibition is on record?
**A.** 83.3% (active)

**Q.** Which growth inhibition does the source give for `Cc1cc(SC#N)ccc1O` here?
**A.** 96.4% (active) and 86.3% (active) and 95.6% (active)

**Q.** With `Cn1c(COc2ccc(/C=N/NC(=O)CCC(=O)N/N=C/c3ccc(OCc4c[n+]5ccccc5n4C)cc3)cc2)c[n+]2ccccc12` as the compound, how does the growth inhibition read?
**A.** 90.2% (active)

**Q.** For `CCN(CC)c1ccc(N=Nc2cc(S(=O)(=O)O)ccc2O)c(O)c1`, which growth inhibition is on record?
**A.** 19.9% (inactive)

**Q.** Which growth inhibition does the source give for `O=C1C(C(O)(C(F)(F)F)C(F)(F)F)CCC1C(O)(C(F)(F)F)C(F)(F)F` (configuration not stated) here?
**A.** 69.5% (inactive)

**Q.** With `CN(C)CCNC(=O)c1cccc2nc3c(ccc4ccccc43)nc12` as the compound, how does the growth inhibition read?
**A.** 90.2% (active)

**Q.** With `O=S(=O)(CCC[C@H]1[C@@H](CCOCc2ccccc2)C2CCCN1O2)c1ccccc1` (some centres not stated) as the compound, how does the growth inhibition read?
**A.** 0.4% (inactive)

**Q.** For `Nc1c([N+](=O)[O-])cc2c3c(cccc13)CC2`, which growth inhibition is on record?
**A.** 77.9% (active)

**Q.** With `CC1=Cc2ccc(C)cc2C(=O)C1=O` as the compound, how does the growth inhibition read?
**A.** 99.2% (active)

**Q.** For `C=Cc1c(C)c(O)cc2c1-c1ccc(O)c(C)c1CC2`, which growth inhibition is on record?
**A.** 89.3% (active)

**Q.** For `NCC(O)CSCc1ccc(Cl)cc1` (configuration not stated), which growth inhibition is on record?
**A.** 82.8% (active)

**Q.** Which growth inhibition does the source give for `C[n+]1c(-c2ccc(NC(=O)c3ccc(C(=O)Nc4ccc(-c5cn6ccccc6[n+]5C)cc4)cc3)cc2)cn2ccccc21` here?
**A.** 75.5% (active)

**Q.** For `Nc1ccccc1SSc1ccccc1N`, which growth inhibition is on record?
**A.** 99.3% (active) and 99% (active)

**Q.** Which growth inhibition does the source give for `CCCCCCCCCCCC[N+](C)(C)C` here?
**A.** 83.3% (active) and 91% (active) and 80.5% (active)

**Q.** With `CNC(=O)OCc1c(COC(=O)NC)c(C)n(-c2ccc(Cl)c(Cl)c2)c1C` as the compound, how does the growth inhibition read?
**A.** 92.3% (active)

**Q.** For `[O-]c1c2cc(-[n+]3c(-c4ccccc4)cc(-c4ccccc4)cc3-c3ccccc3)cc1COCCOCCOCCOCCOC2`, which growth inhibition is on record?
**A.** 72.2% (active)

Reference: PubChem BioAssay (NCI)
